Assay outcomes as filed in PubChem.
LASV entry inh: inhibitors of Lassa virus binding or cell entry. Potency, µM (doses to about 37.9 µM), inactives show at the highest dose activity change, negative = inhibition, hits mostly inhibitors. Lassa virus pseudotype entry inhibition, cell reporter. 1.2% of 300,000 active. AID 540256; calls by dose curve; tested in HEK293 cells; also: potency is read from the fitted curve at half-maximal effect; nearly all actives have a fitted effect of over 50% in size
HCMV antiviral: human cytomegalovirus inhibition. HFF cells, HCMV-luciferase reporter, 72 h; stronger effect = lower value. activity change, negative = inhibition, % at 57.5 µM. 4.5% of 410,000 active; in the data active = activity change below about -60%; inconclusive = no clear call, values can overlap the other calls; inactive = above about -39%
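Luciferase read-out from HCMV-luciferase-infected HFFs (MOI 1 PFU/cell) 72 h post infection at 37C; compounds added after 16 h cell attachment; activity normalized between buffer-only basal and Salinomycin (10uM) inhibitor controls.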
Vaccinia mCherry: inhibitors of vaccinia virus infection (mCherry reporter signal) | 0.63% of 310,000 active | Vaccinia virus mCherry reporter infection, fluorescence | Potency, µM (highest dose often 36.5 µM), for inactives: at the highest dose activity change, negative = inhibition, usual class: inhibitors; calls by dose curve; tested in A549 cells; also: potency is read from the fitted curve at half-maximal effect; nearly all actives have a fitted effect of over 35% in size
Vaccinia Venus: vaccinia inhibition (Venus reporter). Vaccinia virus Venus reporter expression, fluorescence. Potency, µM (series often up to 36.5 µM), inactives show at the top dose activity change, negative = inhibition, actives largely listed as inhibitors. 0.46% of 330,000 active; calls by dose curve; tested in A549 cells; also: potency is read from the fitted curve at half-maximal effect; nearly all actives have a fitted effect of over 30% in size
Marburg entry inh: inhibitors of Marburg virus binding or cell entry; Marburg virus pseudotyped entry inhibition, cell reporter; Potency, µM (top dose mostly 37.8 µM), for inactives: at the top dose activity change, negative = inhibition, actives largely listed as inhibitors; 1.8% of 300,000 active; AID 540276; calls by dose curve; tested in HEK293 cells; also: potency is read from the fitted curve at half-maximal effect
HCV inhibitor: inhibitors of hepatitis C virus infection. Huh7.5.1 HCVcc-Cre infection, luciferase reporter, 44 h. 3.4% of 340,000 active. Potency, µM (top dose mostly 41.8 µM), without a hit: top-dose activity change, negative = inhibition, usual class: inhibitors; active = well fitted inhibition curve with a large enough effect; inconclusive = small, poorly fitted or top-dose-only effect, or another doubt; inactive = no such curve, though single readings can be large or run the other way; also: potency is read from the fitted curve at half-maximal effect
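HCVcc-Cre virus at an moi near 0.5 was added right after compound to cells cultured 4 h from seeding (1,000 cells/well). Luciferase activity was determined 44 h later, 15 min after substrate addition at RT.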
Active calls of the source: *; [ ] = another dose, or the depositor's remark. Only some compounds are listed: those with a hit (about 7.8% of all), similar ones and a draw of the others. % is scaled to controls: 0 for no effect and ±100 for the full control effect.

What do the screens show for `O=C1CC(CC(=O)N2CC3CCCC2C3)(c2cccc(F)c2)C(=O)N1Cc1cccnc1` (centres undefined)?
Vaccinia mCherry: -8.8%; Vaccinia Venus: -1.4%

What do the screens show for `CC(C)c1ccccc1Oc1c(C(F)(F)F)oc2c(CN3CCN(C)CC3)c(O)ccc2c1=O`?
LASV entry inh: 2.1%[46.1 µM]; HCMV antiviral: -12.2; Vaccinia mCherry: 12.6%; Vaccinia Venus: 0.0%; Marburg entry inh: 1.5%[46.1 µM]

What do the screens show for `O=C(Nc1cccc(Cl)c1)c1ccc2c(c1)SC1=NS(=O)(=O)CCN12`?
LASV entry inh: inconclusive; HCMV antiviral: -79.0*; Vaccinia mCherry: inconclusive; Vaccinia Venus: -18.8%; Marburg entry inh: inconclusive; HCV inhibitor: -23.1%

How did COc1cc2c(cc1NC(=O)CN(C)Cc1ccc(OC)c(OC)c1)oc1ccccc12 do in these assays?
HCMV antiviral: -29.6; Marburg entry inh: 1.1%; HCV inhibitor: 3.55µM*

How did O=C(C1CCC(=O)N(C2CCCC2)C1)N1CCN(c2ccc(Cl)cc2)CC1 (centres undefined) do in these assays?
HCMV antiviral: -15.1; HCV inhibitor: -12.3%

Results for O=C(COc1ccc(Br)cc1CNC1CCCC1)Nc1ccccc1 ?
LASV entry inh: -21.9%[46.1 µM]; HCMV antiviral: 29.5; Vaccinia mCherry: -9.8%; Vaccinia Venus: -21.2%; Marburg entry inh: 1.78µM*; HCV inhibitor: inconclusive

What do the screens show for `COC(=O)C1=C(C)NC(C)=C(C(=O)OCC(C)C)C1c1ccccc1[N+](=O)[O-]` (centres undefined)?
HCMV antiviral: inconclusive; Vaccinia mCherry: inconclusive; Vaccinia Venus: -27.8%; HCV inhibitor: 25.1µM*

How did O=c1oc2ccccc2c(N2CCCCC2)c1[N+](=O)[O-] do in these assays?
LASV entry inh: 3.1%; HCMV antiviral: 28.3; Vaccinia mCherry: inactive; Vaccinia Venus: -4.8%; Marburg entry inh: 4.6%; HCV inhibitor: 11.1%

What do the screens show for `c1ccc(CNc2ncnc3c2oc2ccccc23)nc1`?
LASV entry inh: inconclusive; HCMV antiviral: 70.1; Marburg entry inh: 28.7%; HCV inhibitor: -4.7%

What do the screens show for `C=C(C)c1cccc(C(C)(C)NC(=O)Nc2cccnc2)c1`?
LASV entry inh: inconclusive; HCMV antiviral: -9.4; Vaccinia mCherry: inactive; Vaccinia Venus: -17.3%; Marburg entry inh: inconclusive; HCV inhibitor: -7.5%

How did O=[N+]([O-])c1ccc2nc(-c3ccc(Cl)cc3)[nH]c2c1 do in these assays?
LASV entry inh: inconclusive; HCMV antiviral: -61.7*; Marburg entry inh: inconclusive; HCV inhibitor: -5.8%

Results for CCNc1nc(NC(C)(C)C)nc(N2CCCCC2)n1 ?
LASV entry inh: inconclusive; HCMV antiviral: -72.4*; Vaccinia mCherry: -22.5%; Vaccinia Venus: -20.9%; Marburg entry inh: 2µM*; HCV inhibitor: inconclusive

What do the screens show for `CC1CCc2nc(NC(=O)c3cc(C(C)(C)C)nn3C)sc2C1` (centres undefined)?
HCMV antiviral: 22.6; HCV inhibitor: -1.1%

How did CCc1ccccc1NC(=O)NC1CC2CCC(C1)N2Cc1cccs1 (centres undefined) do in these assays?
LASV entry inh: 3.0%; HCMV antiviral: -9.6; Vaccinia mCherry: inactive; Vaccinia Venus: -11.5%; Marburg entry inh: -44.8%; HCV inhibitor: -19.3%

How did COc1ccccc1NC(=O)c1c(C)cc(C)nc1SCC(=O)Nc1ccc(C)c(C)c1 do in these assays?
LASV entry inh: -21.8%[46.1 µM]; HCMV antiviral: inconclusive; Vaccinia mCherry: inactive; Vaccinia Venus: -14.4%; Marburg entry inh: 7.94µM*

Results for Cc1cccc2c1-c1sc(C(=O)Nc3cccnc3)cc1CO2 ?
HCMV antiviral: inconclusive; HCV inhibitor: 22.4µM*

How did CCN1[C@H](C(=O)NCCOC)[C@@H](CO)[C@@H]2Cn3c(ccc(-c4ccc(C(=O)N(C)C)cc4)c3=O)[C@@H]21 do in these assays?
HCMV antiviral: 11.7

What do the screens show for `CCC(C(=O)Nc1cc(OC)ccc1OC)n1nc(-c2ccccc2)c2c(c1=O)CCCC2` (centres undefined)?
LASV entry inh: inconclusive; HCMV antiviral: -31.1; Vaccinia mCherry: -15.1%; Vaccinia Venus: inconclusive; Marburg entry inh: inconclusive

Results for CCn1cc(C(=O)NCc2ccncc2)c(=O)c2cc(F)c(N3CCN(C(=O)c4ccco4)CC3)cc21 ?
LASV entry inh: 2.4%; HCMV antiviral: -18.4; Vaccinia mCherry: -11.8%[7.34 µM]; Vaccinia Venus: -8.8%[7.34 µM]; Marburg entry inh: 7.3%[46.1 µM]; HCV inhibitor: inconclusive

What do the screens show for `COc1cccc(Nc2sc(C(=O)c3ccc(F)cc3)c(N)c2C(=O)NCc2ccc(C)cc2)c1`?
LASV entry inh: inconclusive; HCMV antiviral: -62.3*; Vaccinia mCherry: -3.3%[7.34 µM]; Vaccinia Venus: -21.3%[7.34 µM]

How did CCN(CC(=O)Nc1ccccc1C(F)(F)F)C(=O)CCS(=O)(=O)c1ccc(Cl)cc1 do in these assays?
LASV entry inh: inconclusive; HCMV antiviral: -20.2; Vaccinia mCherry: inconclusive; Vaccinia Venus: -28.3%; Marburg entry inh: -15.7%; HCV inhibitor: 17.2%

What do the screens show for `CCc1ccc(NC(=O)CSc2nc3ccccc3c(=O)n2CCCC(=O)N2CCCC2)cc1`?
LASV entry inh: 25.9µM*; HCMV antiviral: -66.0*; Marburg entry inh: 9.2µM*; HCV inhibitor: inconclusive

Results for [O-][n+]1cccc2c(Br)cc(Br)c(O)c21 ?
LASV entry inh: 12.2%[46.1 µM]; HCMV antiviral: -84.4*; Vaccinia mCherry: inactive; Vaccinia Venus: -9.3%; Marburg entry inh: 11.1%[46.1 µM]; HCV inhibitor: -1.8%

How did COC(=O)[C@@H]1CCCN1Cc1ccc2c(c1)CN(Cc1ccc3c(c1)CCCN3C)CCO2 do in these assays?
Vaccinia mCherry: -14.7%; Vaccinia Venus: 0.0%

How did N#CC1=C(N)OC2=C(C(=O)CC(c3ccco3)C2)C1c1ccc(OCc2c(F)cccc2Cl)cc1 (centres undefined) do in these assays?
LASV entry inh: inconclusive; HCMV antiviral: 8.0; Vaccinia Venus: -19.4%; Marburg entry inh: inconclusive; HCV inhibitor: inconclusive

How did Cc1[nH]n(-c2ccccc2)c(=O)c1C(C[N+](=O)[O-])c1ccccc1Cl (centres undefined) do in these assays?
LASV entry inh: 5.0%; HCMV antiviral: 7.8; Vaccinia mCherry: -13.0%; Vaccinia Venus: -10.2%; Marburg entry inh: 35.3%; HCV inhibitor: 2.5%

How did COc1ccc(C(C[N+](=O)[O-])c2c(-c3ccccc3)cc3ccccn23)c(OC)c1 (centres undefined) do in these assays?
LASV entry inh: -20.9%; HCMV antiviral: -71.3*; Vaccinia mCherry: -15.6%; Vaccinia Venus: -6.6%; Marburg entry inh: -35.5%; HCV inhibitor: 3.5%
